Experimental data: PubChem BioAssay (NCATS)
“And” between values parts separate entries of the source, which are not always exact repeats. Equal entries are not always repeated. Results filed as inconclusive are left out. The source made the active and inactive calls. Unless noted, the call rests on the fitted dose curve; in most records, active means well fitted curve in the direction sought with a large enough effect; inconclusive means small, poorly fitted or top-dose-only effect, or another doubt; inactive means no such curve, though single readings can be large; an effect the other way counts as inactive or inconclusive.

Experiments:
[1] = biological target: Glucocorticoid receptor (Homo sapiens) (UniProt P04150); assay: qHTS assay for small molecule antagonists of glucocorticoid receptor signaling (AID 588533; active means well fitted inhibition curve with a large enough effect in the signal ratio, with a control signal flat, not every such curve was filed as active; the % refers to the signal ratio;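 further: cells stimulated with 2 nM dexamethasone as agonist; on the % scale 0 is the no-effect control and ±100 the full control effect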)
How it was run: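 Antagonist-mode qHTS: compound titrations added to GRE-bla HeLa cells, then dexamethasone 2 nM final; 18 h, 37 C. CCF4 FRET fluorescence normalized to dexamethasone and DMSO; IC50 from Hill fit.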

[2] = biological target: Vitamin D3 receptor (Homo sapiens) (UniProt P11473); assay: qHTS assay for small molecule antagonists of vitamin D receptor signaling (AID 588541; calls by dose curve;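 further: receptor activated by calcitriol during compound treatment; series mostly up to about 77 µM; on the % scale 0 is the no-effect control and ±100 the full control effect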)
How it was run: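 Antagonist-mode beta-lactamase reporter assay: HEK293T VDR-UAS-bla cells were exposed to titrated compound alongside 1-alpha,25-dihydroxyvitamin D3 at 3 nM final for 16 h. Values were normalized to the 50 nM agonist control and DMSO basal, with IC50 and efficacy from Hill equation fits.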

[3] = qHTS assay for small molecule agonists of retinoid X receptor alpha signaling (AID 588544; calls by dose curve;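 on activation: 0% = DMSO basal wells and 100% = reference agonist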); conditions: HEK293T RXRa-UAS-bla, beta-lactamase reporter, 18 h; 530 nm emission
[4] = biological target: Retinoic acid receptor RXR-alpha (Homo sapiens) (UniProt P19793); assay: as above
[5] = biological target: Thyroid hormone receptor beta (Homo sapiens) (UniProt P10828); assay: qHTS assay for small molecule agonists of thyroid hormone receptor beta signaling (AID 588545; calls by dose curve;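 further: 0% = DMSO only and 100% = 10 nM T3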)
How it was run: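 TR-UAS-bla-GripTite HEK 293 cells in medium with 2% charcoal/dextran FBS, 0.1 mM NEAA and 1 mM sodium pyruvate were treated with titrated compounds for 18 hrs at 37 C. Beta-lactamase reporter was read with CCF4 dye (ex 405, em 460/530 nm); EC50 from Hill fits.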

[6] = qHTS assay for small molecule antagonists of retinoid X receptor alpha signaling (AID 588546; active means well fitted inhibition curve with a large enough effect in the signal ratio, with a control signal flat, not every such curve was filed as active; the % refers to the signal ratio;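 further: cells stimulated with 9-cis-retinoic acid as agonist; on the % scale 0 is the no-effect control and ±100 the full control effect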); conditions: HEK293T RXRa-UAS-bla, beta-lactamase ratio, antagonist mode; measured here: W530 green channel, cytotoxicity proxy
How it was run: (§1)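 Beta-lactamase reporter inhibition, read as CCF4 fluorescence ratio (ex 405, em 460/530 nm) after 2 h at RT. HEK293T UAS-bla cells, 2500/well, were stimulated with 9-cis-RA at 500 or 100 nM final alongside test compound for 18 h at 37 C.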

[7] = biological target: Retinoic acid receptor RXR-alpha (Homo sapiens) (UniProt P19793); assay: as above; conditions: HEK293T RXRa-UAS-bla, beta-lactamase ratio, antagonist mode
How it was run: as §1

[8] = qHTS assay for small molecule activators of the p53 signaling pathway (AID 651743; active means well fitted activation curve with a large enough effect in the signal ratio, not every such curve was filed as active; the % refers to the signal ratio; further: series mostly up to about 92 µM; % of control where 0% means no effect); conditions: HCT-116 p53RE-bla, beta-lactamase FRET ratio, 16 h; activation: stronger effect = higher value
How it was run: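 A beta-lactamase reporter under p53 response element control, stably carried by HCT-116 cells, reported pathway activation. Test compounds were applied for 16 hours at 37 C, and fluorescence was measured 2 hours after adding the B/G FRET substrate.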

[9] = qHTS assay for small molecule activators of the nuclear factor-kappa B (NF-kB) signaling pathway (AID 651749; active means well fitted activation curve with a large enough effect in the signal ratio; the % refers to the signal ratio; further: series mostly up to about 77 µM; % of control where 0% means no effect); conditions: NF-kB-bla ME-180 cells, beta-lactamase FRET ratio, 16 h; activation: stronger effect = higher value
How it was run: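 FRET-based beta-lactamase detection in ME-180 cells reports NF-kB response-element-driven transcription following overnight (16 hr) compound treatment.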

[10] = qHTS assay for environmental chemicals that activate the Aryl hydrocarbon Receptor (AhR) signaling pathway (AID 651777); conditions: 1A2-DRE human hepatoma cells, luciferase, 24 h; activation: stronger effect = higher value; further: % of control where 0% means no effect; nearly all actives have a fitted effect of over 15% in size
How it was run: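 Human hepatoma 1A2-DRE cells, stably carrying a dioxin response element and CYP1A2 promoter driving luciferase, were exposed to compounds for 24 hr at 37 C and 5% CO2. Luciferase signal was then read after 30 min One-Glo at room temperature.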

[11] = biological target: Peroxisome proliferator-activated receptor alpha (Homo sapiens) (UniProt Q07869); assay: qHTS assay for small molecule agonists of the peroxisome proliferator-activated receptor alpha (PPARalpha) signaling pathway (AID 651778); conditions: PathHunter PPARalpha complementation, chemiluminescence, 6 h; max response: stronger effect = higher value; further: % of control where 0% means no effect
How it was run: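 Chemiluminescence from complemented enzyme reported PPARalpha activation in cells after 6 hr of compound treatment at 37 C. The detection reagent was incubated for 60 min at room temperature, and compounds were scored as agonists.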

[12] = qHTS assay for small molecule agonists of the antioxidant response element (ARE) signaling pathway measured by Nrf2-dependant transcriptional activity (AID 720636; active means well fitted curve in the direction sought with a large enough effect in the repeat runs; an effect the other way counts as inactive or inconclusive; further: % of control where 0% means no effect)
How it was run: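 ARE-luc HepG2 cells carrying an Nrf2-responsive luciferase reporter were plated in medium with 1% dialyzed FBS, left 6 hr at 37 C to attach, then exposed to compound for 16 hr. Luciferase luminescence was read after ONE-Glo addition.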

[13] = qHTS assay for cell viability of HEK293 cells (AID 743288); conditions: ATP luminescence (CellTiter-Glo), 18 h; max response: stronger effect = lower value; further: on the % scale 0 is the no-effect control and ±100 the full control effect; nearly all actives have a fitted effect of over 50% in size
How it was run: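 Steps: plate 2,000 parental HEK293 cells per well; incubate ≥5 h, 37 C; add compounds in DMSO; incubate 18 h, 37 C; add CellTiter-Glo; wait 30 min at room temperature; read luminescence.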

[14] = biological target: Nuclear receptor subfamily 1 group I member 2 (Rattus norvegicus) (UniProt Q9R1A7); assay: qHTS assay for small molecule activators of the rat pregnane X receptor (rPXR) signaling pathway (AID 651751; call rule not given here; further: 0% is about no effect); conditions: rPXR reporter cells, luciferase (One-Glo), 24 h
[15] = qHTS assay for small molecule activators of the human pregnane X receptor (PXR) signaling pathway (AID 720659; call rule not given here; further: 0% is about no effect)
[16] = biological target: Vitamin D3 receptor (Homo sapiens) (UniProt P11473); assay: qHTS assay for small molecule agonists of vitamin D receptor signaling (AID 588543; calls by dose curve;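 further: 0% = DMSO basal and 100% = reference agonist control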)
How it was run: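 VDR-UAS-bla HEK293T cells, 2000/well, 2% charcoal-stripped FBS; compound titration 16 h at 37 C; CCF4 beta-lactamase ratio read. Normalized to 50 nM 1-alpha,25-dihydroxyvitamin D3 (100%) and DMSO; Hill fit gives EC50, efficacy.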

[17] = qHTS assay for small molecule agonists of the antioxidant response element (ARE) signaling pathway measured by Nrf2-dependant transcriptional activity - cell viability counter screen (AID 720653; active means well fitted curve in the direction sought with a large enough effect in the repeat runs; an effect the other way counts as inactive or inconclusive; further: on the % scale 0 is the no-effect control and ±100 the full control effect); conditions: ARE-bla HepG2 viability, CellTiter-Glo ATP luminescence, 16 h; max response: stronger effect = lower value
How it was run: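 Cytotoxicity counter screen: intracellular ATP quantified by CellTiter-Glo luminescence in the same ARE-bla HepG2 plates, after 16 h compound exposure and a 2 h beta-lactamase substrate step.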

[18] = qHTS assay for cell viability of the p53RE-bla HCT-116 cell line (AID 743292); further: on the % scale 0 is the no-effect control and ±100 the full control effect; nearly all actives have a fitted effect of over 55% in size
How it was run: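 CellSensor p53RE-bla HCT-116 cells, 4,000/well, preincubated 5 h at 37 C, then exposed to compounds in DMSO for 16 h at 37 C. Viability read as CellTiter-Glo luminescence (intracellular ATP) after 30 min at room temperature.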

[19] = qHTS assay for small molecule antagonists of peroxisome proliferator-activated receptor delta signaling (AID 588535; active means well fitted inhibition curve with a large enough effect in the signal ratio, with a control signal flat, not every such curve was filed as active; the % refers to the signal ratio;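 on max response: cells co-treated with a PPAR-delta agonist as stimulator during compound exposure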); conditions: HEK293T PPARd-UAS-bla, beta-lactamase FRET ratio, 18 h; 460 nm channel
How it was run: (§2)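 Antagonist-mode qHTS using GeneBLAzer PPAR-delta-UAS-bla HEK293T cells; compound exposure 18 hrs at 37 C over a titration. Ratiometric CCF4 fluorescence at 460/530 nm; concentration-response points fitted to the Hill equation.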

[20] = biological target: Peroxisome proliferator-activated receptor delta (Homo sapiens) (UniProt Q03181); assay: as above
How it was run: as §2

Sequence of Retinoic acid receptor RXR-alpha (Homo sapiens) (P19793 whole entry, looked up): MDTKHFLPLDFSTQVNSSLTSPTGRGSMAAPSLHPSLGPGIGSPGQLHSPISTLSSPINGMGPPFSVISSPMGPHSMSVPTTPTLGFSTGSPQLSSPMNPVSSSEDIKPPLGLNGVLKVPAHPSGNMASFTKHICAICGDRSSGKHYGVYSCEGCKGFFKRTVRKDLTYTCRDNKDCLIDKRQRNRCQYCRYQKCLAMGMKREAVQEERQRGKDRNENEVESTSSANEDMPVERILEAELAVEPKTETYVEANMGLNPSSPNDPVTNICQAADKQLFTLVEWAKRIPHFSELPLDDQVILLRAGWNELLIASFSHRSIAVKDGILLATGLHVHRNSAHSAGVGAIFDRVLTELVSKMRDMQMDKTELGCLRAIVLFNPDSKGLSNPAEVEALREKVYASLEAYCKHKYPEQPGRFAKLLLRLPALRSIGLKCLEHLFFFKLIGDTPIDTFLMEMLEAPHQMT
Sequence of Thyroid hormone receptor beta (Homo sapiens) (P10828 whole entry, looked up): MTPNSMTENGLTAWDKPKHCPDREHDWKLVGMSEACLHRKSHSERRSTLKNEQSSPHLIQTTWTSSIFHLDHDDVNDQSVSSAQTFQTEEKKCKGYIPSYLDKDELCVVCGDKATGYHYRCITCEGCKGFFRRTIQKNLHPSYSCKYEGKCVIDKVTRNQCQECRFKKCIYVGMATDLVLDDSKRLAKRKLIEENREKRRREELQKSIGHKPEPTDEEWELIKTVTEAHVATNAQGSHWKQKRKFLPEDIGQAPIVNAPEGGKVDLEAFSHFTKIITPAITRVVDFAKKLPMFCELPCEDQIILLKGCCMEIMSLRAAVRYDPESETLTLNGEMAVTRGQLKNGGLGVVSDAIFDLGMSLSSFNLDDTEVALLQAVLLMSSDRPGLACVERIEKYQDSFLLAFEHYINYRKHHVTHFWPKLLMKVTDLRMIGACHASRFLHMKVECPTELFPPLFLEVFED
Sequence of Vitamin D3 receptor (Homo sapiens) (P11473 whole entry, looked up): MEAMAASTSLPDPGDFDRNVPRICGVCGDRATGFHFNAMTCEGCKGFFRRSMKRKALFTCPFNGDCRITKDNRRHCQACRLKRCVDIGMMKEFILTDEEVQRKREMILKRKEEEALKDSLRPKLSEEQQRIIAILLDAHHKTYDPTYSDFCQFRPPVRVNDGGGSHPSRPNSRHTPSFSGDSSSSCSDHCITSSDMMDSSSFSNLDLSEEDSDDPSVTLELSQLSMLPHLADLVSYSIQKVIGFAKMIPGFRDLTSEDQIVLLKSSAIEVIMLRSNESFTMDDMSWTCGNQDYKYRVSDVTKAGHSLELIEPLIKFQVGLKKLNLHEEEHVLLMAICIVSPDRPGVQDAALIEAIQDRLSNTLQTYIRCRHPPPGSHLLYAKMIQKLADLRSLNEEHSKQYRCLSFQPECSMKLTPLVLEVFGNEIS
Sequence of Glucocorticoid receptor (Homo sapiens) (P04150 whole entry, looked up): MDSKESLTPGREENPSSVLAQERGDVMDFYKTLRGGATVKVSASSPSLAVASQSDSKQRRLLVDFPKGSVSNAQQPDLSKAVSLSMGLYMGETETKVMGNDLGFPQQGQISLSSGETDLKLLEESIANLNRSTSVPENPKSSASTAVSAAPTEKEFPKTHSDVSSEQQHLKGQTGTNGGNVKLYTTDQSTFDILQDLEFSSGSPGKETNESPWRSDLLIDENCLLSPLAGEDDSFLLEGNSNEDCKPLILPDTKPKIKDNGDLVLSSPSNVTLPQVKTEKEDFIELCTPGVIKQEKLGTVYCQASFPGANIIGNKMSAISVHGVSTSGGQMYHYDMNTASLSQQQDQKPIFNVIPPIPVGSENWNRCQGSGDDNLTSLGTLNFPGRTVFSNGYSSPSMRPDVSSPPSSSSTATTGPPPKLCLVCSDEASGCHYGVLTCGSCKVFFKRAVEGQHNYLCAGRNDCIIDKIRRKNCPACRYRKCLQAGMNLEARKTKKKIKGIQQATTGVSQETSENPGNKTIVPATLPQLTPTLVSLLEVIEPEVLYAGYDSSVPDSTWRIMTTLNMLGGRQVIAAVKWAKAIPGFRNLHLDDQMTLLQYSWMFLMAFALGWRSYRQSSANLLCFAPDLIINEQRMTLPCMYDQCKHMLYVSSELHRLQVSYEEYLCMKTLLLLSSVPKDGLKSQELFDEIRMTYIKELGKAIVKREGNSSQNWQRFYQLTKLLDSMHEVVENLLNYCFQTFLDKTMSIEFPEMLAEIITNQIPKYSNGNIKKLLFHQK
Sequence of Nuclear receptor subfamily 1 group I member 2 (Rattus norvegicus) (Q9R1A7 whole entry, looked up): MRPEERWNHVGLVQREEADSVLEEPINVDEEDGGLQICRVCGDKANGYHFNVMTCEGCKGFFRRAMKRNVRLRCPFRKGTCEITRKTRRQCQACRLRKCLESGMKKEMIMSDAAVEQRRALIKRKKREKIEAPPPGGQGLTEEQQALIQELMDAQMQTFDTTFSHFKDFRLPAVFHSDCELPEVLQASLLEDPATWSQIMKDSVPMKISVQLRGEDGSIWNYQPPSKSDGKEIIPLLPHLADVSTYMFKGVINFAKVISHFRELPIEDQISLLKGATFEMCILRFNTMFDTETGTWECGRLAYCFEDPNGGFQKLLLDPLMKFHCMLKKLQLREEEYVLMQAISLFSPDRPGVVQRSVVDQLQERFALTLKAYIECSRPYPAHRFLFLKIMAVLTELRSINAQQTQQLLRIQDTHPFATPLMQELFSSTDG
Sequence of Peroxisome proliferator-activated receptor alpha (Homo sapiens) (Q07869 whole entry, looked up): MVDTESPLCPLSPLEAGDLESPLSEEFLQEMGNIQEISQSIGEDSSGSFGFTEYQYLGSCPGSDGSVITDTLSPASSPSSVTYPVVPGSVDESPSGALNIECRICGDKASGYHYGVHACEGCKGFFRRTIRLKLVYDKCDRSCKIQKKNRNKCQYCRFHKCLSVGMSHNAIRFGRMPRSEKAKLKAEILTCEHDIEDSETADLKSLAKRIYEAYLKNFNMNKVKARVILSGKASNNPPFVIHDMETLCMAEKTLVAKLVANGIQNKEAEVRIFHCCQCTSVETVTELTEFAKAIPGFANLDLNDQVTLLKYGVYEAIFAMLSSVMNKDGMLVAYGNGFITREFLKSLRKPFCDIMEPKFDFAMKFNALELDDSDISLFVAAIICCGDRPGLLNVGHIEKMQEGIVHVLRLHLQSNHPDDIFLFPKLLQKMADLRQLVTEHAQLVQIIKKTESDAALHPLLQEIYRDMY
Sequence of Peroxisome proliferator-activated receptor delta (Homo sapiens) (Q03181 whole entry, looked up): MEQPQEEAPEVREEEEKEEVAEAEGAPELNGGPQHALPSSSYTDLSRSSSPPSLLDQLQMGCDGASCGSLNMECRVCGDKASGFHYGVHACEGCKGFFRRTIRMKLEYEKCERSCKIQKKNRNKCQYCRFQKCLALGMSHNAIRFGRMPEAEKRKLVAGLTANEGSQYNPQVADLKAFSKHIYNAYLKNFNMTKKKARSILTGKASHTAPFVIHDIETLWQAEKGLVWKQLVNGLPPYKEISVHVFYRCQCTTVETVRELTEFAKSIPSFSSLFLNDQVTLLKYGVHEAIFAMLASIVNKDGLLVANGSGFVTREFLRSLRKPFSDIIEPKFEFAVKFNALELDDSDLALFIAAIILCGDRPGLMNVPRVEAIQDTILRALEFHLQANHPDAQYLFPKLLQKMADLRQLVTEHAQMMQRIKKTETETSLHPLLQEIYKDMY

C=C(C)C(=O)OCCOCCOCCOC(=O)C(=C)C
Potency [1]: inactive
Potency [2]: inactive
max response [3]: 1.13%
Potency [4]: inactive
Potency [5]: inactive
max response [6]: 3.38%
max response [7]: 4.6% (inactive)
activation [8]: -4.46% (inactive)
activation [9]: -1.62% (inactive)
activation [10]: -1.22% (inactive)
max response [11]: -0.929% (inactive)
Potency [12]: inactive
max response [13]: -8.3% (inactive)
max response [14]: -0.564% (inactive)
outcome [15]: inactive

S=C([S-])NCCNC(=S)[S-].[Mn+2]
Potency [1]: inactive
outcome [16]: inactive
Potency [5]: inactive
activation [10]: 2.64% (inactive) and 10.8% (inactive)
max response [11]: -2% (inactive) and -3.91% (inactive)
max response [17]: -8.97% (inactive) and -21.3% (inactive)
max response [13]: -16.3% (inactive)
Potency [18]: inactive
max response [14]: -0.103% (inactive) and -4.92% (inactive)

CC(C)CCCCOC(=O)c1ccccc1C(=O)OCCCCC(C)C
Potency [1]: inactive
max response [19]: -26.8%
Potency [20]: inactive
max response [3]: 6.42%
Potency [4]: inactive
Potency [5]: inactive
max response [6]: -6.23%
max response [7]: -8.08% (inactive)
activation [8]: -3.26% (inactive)
activation [9]: -2.54% (inactive)
activation [10]: 0.811% (inactive)
max response [11]: 2.93% (inactive)
Potency [12]: inactive
max response [17]: -11% (inactive)
max response [13]: -17.5% (inactive)
Potency [18]: inactive
max response [14]: 13.4% (inactive)
